# Data published in PubChem BioAssay (Tox21).
# Inconclusive results are not listed. A number with no mark means an inactive call. Active and inactive are the calls of the source. Calls come from the whole dose curve; as a rule, active = well fitted activation curve with a large enough effect in the repeat runs; inconclusive = weak or mixed curves; inactive = flat fitted curve, though single readings scatter.
# Experiment: A CellTox Green Cytotoxicity Assay to monitor cytotoxicity in HEK293 cells - 24 hour (AID 1224875); note: nearly all actives have a fitted effect of over 45% in size
# Details: CellTox Green fluorescence; series mostly up to 76.8 µM; activity change: at the top concentration
# From the text: National Center for Advancing Translational Sciences [NCATS]
# NIH Chemical Genomics Center [NCGC]
# U.S. Environmental Protection Agency [EPA]
# National Institutes of Environmental Health Sciences [NIEHS]
# National Toxicology Program [NTP]
# Cell-based models are critical for drug discovery. Determining the natural cytotoxic effects resulting from test compounds is an essential research activity. A CellTox Green Cytotoxicity Assay to monitor cytotoxicity in real time of continues cell culture during 40 hours of the compound treatment was used to screen Tox21 10K library compounds in Hek293 cells. CellTox Green Cytotoxicity Assay is a nonlytic, homogeneous, biofluorescent method to measure cytotoxicity in cell culture after experimental manipulation. The assay system uses a proprietary asymmetric cyanine dye that is excluded from viable cells but preferentially stains the dead cell's DNA. […] Viable cells produce no appreciable increases in fluorescence. Therefore, the fluorescence signal produced by the binding interaction with dead cell DNA is proportional to cytotoxicity.
# The mixture of Hek293 cell suspension and reagents were dispensed at 600cells/6 ul/well in 1536-well tissue culture treated black solid bottom plates using a Multidrop dispenser. After the assay plates were incubated at a 37 C/5% CO2 incubator for 5 hours, 23 nL of compounds dissolved in DMSO, positive and negative controls was transferred to the assay plate by a pintool work station. The plates were incubated at 37 C for 40 hours. The fluorescence intensity were measured at 0h, 8h, 16h, 24h, 32h and 40h time points using ViewLux plate reader during compound treatment.
# % is set by controls: 0 for no effect and ±100 for the full control effect.
SMILES,activity change,Potency
O=C1CCCN1C1CCCCC1,0.0694%,–
CCOC(C)(C)C,-6.14%,–
NS(=O)(=O)c1cc(C(=O)NN2C[C@H]3[C@H]4CCC(C4)[C@H]3C2)ccc1Cl,"1.42% [at 35.3 µM, hits give high values]",–
NS(=O)(=O)c1cc2c(cc1Cl)NC(C1CC3C=CC1C3)NS2(=O)=O (stereo not given),"6.04% [at 35.3 µM, hits give high values]",–
O=C(O)COc1nn(Cc2ccccc2)c2ccccc12,"-4.3% [at 35.3 µM, hits give high values]",–
COc1ccc2c(c1)CCCC2=O,"-2.74% [at 35.3 µM, hits give high values]",–
Nc1ccc(S(=O)(=O)Nc2ccnn2-c2ccccc2)cc1,"1.21% [at 15.8 µM, hits give high values]",–
CC(C)CNCC(C)C,23.3%,–
CCCCCSCCCCC,-14.4%,–
Cc1cc2c(cc1S(N)(=O)=O)S(=O)(=O)CCC2,"0.815% [at 35.3 µM, hits give high values]",–
O=C1CCCCCCCCCCCN1,–,inactive
O=c1cc(CO)occ1O,"8.42% [at 35.3 µM, hits give high values]",–
CN1C(=O)N(C)C(O)C1O (stereo not given),3.46%,–
COc1nc(N)nc2c1ncn2[C@@H]1O[C@H](CO)[C@@H](O)[C@@H]1O,"-18.1% [at 35.3 µM, hits give high values]",–
CCCCOCCOCCOCc1cc2c(cc1CCC)OCO2,–,inactive
CCOC(=O)CC(C)=O,0.745%,–
CC(C)OC(=O)c1ccccc1,-10.2%,–
CCN1CCC[C@H]1CNC(=O)c1cc(S(N)(=O)=O)ccc1OC,"9.68% [at 35.3 µM, hits give high values]",–
COC(=O)c1ccc(C)cc1C1=NC(C)(C(C)C)C(=O)N1 (stereo not given),18%,–
CCOc1ccc(C(=O)OCCN(CC)CC)cc1,"-4.65% [at 35.3 µM, hits give high values]",–

SMILES,activity change,Potency
O=C(O)CN(CCOCCOCCN(CC(=O)O)CC(=O)O)CC(=O)O,"5.13% [at 0.29 µM, hits give high values]",–
COC(=O)C1=C(C)NC(C)=C(C(=O)OC)C1c1ccccc1[N+](=O)[O-],18%,–
CCOC(=O)c1c(C)n(C)c2ccc(O)cc12,"-0.506% [at 35.3 µM, hits give high values]",–
CCOC(=O)C(=O)OCC,-1.65%,–
CC(=O)OC/C=C(\C)CC/C=C(\C)CCC=C(C)C,–,inactive
C[C@@H]1CCN(C(=O)[C@H](CCCN=C(N)N)NS(=O)(=O)c2cccc3c2NC[C@H](C)C3)[C@@H](C(=O)O)C1,"-6.79% [at 35.3 µM, hits give high values]",–
O=Cc1cccc([N+](=O)[O-])c1,-2.48%,–
C/C=C(\C)C#N,0.68%,–
NC(=O)Nc1ccccc1,-5.34%,–
CC(=O)Nc1c(I)cc(I)c(C(=O)O)c1I,"-4.47% [at 35.3 µM, hits give high values]",–
CS(=O)(=O)O,-14.7%,–
c1cnc(N2CCN(Cc3ccc4c(c3)OCO4)CC2)nc1,"-11.9% [at 35.3 µM, hits give high values]",–
CC(C)NCCCC1(C(N)=O)c2ccccc2-c2ccccc21,"-8.54% [at 35.3 µM, hits give high values]",–
CCOC(=O)Nc1ccc(NCc2ccc(F)cc2)nc1N,"-14.9% [at 35.3 µM, hits give high values]",–
CCCCCCCCCCCC,0.33%,–
COC(=O)[C@@H](N)Cc1ccc(O)c(O)c1,"-8.66% [at 35.3 µM, hits give high values]",–
CC(=O)OCC(=O)[C@@]1(O)CC[C@H]2[C@@H]3CCC4=CC(=O)CC[C@]4(C)[C@H]3C(=O)C[C@@]21C,"4.13% [at 35.3 µM, hits give high values]",–
CCC(C)C1CCCCC1=O (stereo not given),-2.68%,–
Cc1c(NC(C)C)c(=O)n(-c2ccccc2)n1C,"-3.28% [at 35.3 µM, hits give high values]",–
CC1=CC(C)C(C=O)CC1 (stereo not given),-0.0352%,–
